# Columns and labels:
# Details in all cases: concentration: 1 μM,replicates: in singlicate; n = 1
# CDK8 = tested on: CDK8
# CDK9 = tested on: CDK9
# CDKL1 = tested on: CDKL1
# CDKL2 = tested on: CDKL2
# CDKL3 = tested on: CDKL3
# CDKL5 = tested on: CDKL5
# CHEK1 = tested on: CHEK1
# CHEK2 = tested on: CHEK2
# CIT = tested on: CIT
# CLK1 = tested on: CLK1
# CLK2 = tested on: CLK2
# CLK3 = tested on: CLK3
# CLK4 = tested on: CLK4
# CSF1R-autoinhibited = tested on: CSF1R-autoinhibited
# CSF1R = tested on: CSF1R
# CSK = tested on: CSK
# CSNK1A1L = tested on: CSNK1A1L
# CSNK1A1 = tested on: CSNK1A1
# CSNK1D = tested on: CSNK1D
# CSNK1E = tested on: CSNK1E
# 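Further: KINOMEscan kinase panel screen.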
SMILES,%Inh (CDK8) [%],%Inh (CDK9) [%],%Inh (CDKL1) [%],%Inh (CDKL2) [%],%Inh (CDKL3) [%],%Inh (CDKL5) [%],%Inh (CHEK1) [%],%Inh (CHEK2) [%],%Inh (CIT) [%],%Inh (CLK1) [%],%Inh (CLK2) [%],%Inh (CLK3) [%],%Inh (CLK4) [%],%Inh (CSF1R-autoinhibited) [%],%Inh (CSF1R) [%],%Inh (CSK) [%],%Inh (CSNK1A1L) [%],%Inh (CSNK1A1) [%],%Inh (CSNK1D) [%],%Inh (CSNK1E) [%]
CCOC(=O)N1CCC(n2cnc(-c3ccc(F)cc3)c2-c2ccnc(N)n2)CC1 [SB-219952],22,0,7,0,30,13,0,2,41,0,0,2,2,22,70,11,74,97.8,94.8,99.7
CSc1nccc(-c2c(-c3ccc(F)cc3)ncn2CCCN2CCOCC2)n1.Cl [SB-217146],1,0,36,10,0,11,0,0,0,0,0,0,18,0,0,0,0,6,54,10
Cc1ccc(Nc2ccnc(Nc3ccc4c(c3)CS(=O)(=O)C4)n2)cc1O.Cl [GW579362],38,37,36,41,0,0,0,14,69,81,16,82,81,76,97.5,48,8,0,3,21
CCNCC(Cc1ccccc1)NC(=O)c1cc(Br)c(-c2ccnc3[nH]ccc23)s1.Cl.Cl (stereo not drawn) [GSK1383280],0,19,17,0,0,0,20,42,73,59,71,47,59,0,55,6,6,0,32,39
Cc1ccc(CC(=O)N2CCc3cc(-c4cn(C)c5ncnc(N)c45)ccc32)cc1 [GSK2634758],83,0,8,0,0,0,1,17,19,13,0,0,0,21,79,100,14,0,16,66
O=C(Nc1cccc(C(F)(F)F)c1)c1cccc(Oc2ccc3nccn3n2)c1,0,0,14,18,0,3,0,0,13,7,0,0,4,16,100,0,0,0,11,0
Nc1nccc(-c2ccc3c(N)n[nH]c3c2)n1 [GSK1034945],13,2,10,18,30,0,0,58,54,98,88,44,95.3,0,0,0,5,0,17,29
CC(C)S(=O)(=O)N1CCN(Cc2ccc3c(c2)nc(NC(=O)c2ccsc2)n3C[C@H](O)c2ccccc2)CC1 [GW635815],15,0,8,6,0,0,0,32,98.4,98.5,91.9,79,95.5,45,68,13,68,60,56,71
O=C1NCCc2[nH]c(-c3ccncc3)cc21,19,97.9,5,7,2,29,0,31,99.7,99.5,94.8,32,94.6,0,5,10,73,95.7,96.6,98.1
OCCn1cc(-c2cnc3nnn(Cc4ccc5ncccc5c4)c3n2)cn1,0,8,0,0,10,0,0,6,0,16,0,0,0,25,0,33,0,15,0,0
O=C(Nc1cccc(Oc2ccc3nccn3n2)c1)Nc1cccc(C(F)(F)F)c1,90.9,0,0,62,0,4,0,0,99.9,31,0,0,0,0,99.8,12,3,0,2,11
CC(=O)Nc1ccc(-c2cc3ncnc(SCC(=O)O)c3s2)cc1,0,85,16,0,26,18,1,26,0,31,53,9,32,41,48,12,5,33,4,0
Cl.c1ccc(Oc2ccc(Nc3ccnc4cc(-c5ccc(CN6CCNCC6)o5)ccc34)cc2)nc1 [GW567142],0,0,0,0,0,0,5,82,9,25,0,15,0,0,43,72,0,0,16,40
Cc1ccc(C(=O)Nc2ccc(Oc3ccc4nc(NC(=O)C5CC5)cn4c3)c(F)c2)c(=O)n1-c1ccccc1,87,0,41,99.6,0,0,0,0,36,0,5,2,0,0,100,24,0,29,0,0
CN(c1cccc(CNc2nc(Nc3ccc4c(c3)CC(=O)N4)ncc2C(F)(F)F)c1)S(C)(=O)=O,0,6,44,55,7,0,0,0,30,63,26,16,47,31,15,0,0,0,7,18
COc1cc(Nc2nccc(N3CCC(NC(=O)c4cccc(C#N)c4)C3)n2)cc(OC)c1OC (stereo not drawn) [GSK1379751],6,0,0,41,0,0,0,0,8,4,0,0,0,14,28,0,0,0,0,8
Cn1ccc2ncnc(Oc3ccc(NC(=O)Nc4cncc(C(F)(F)F)c4)c(Cl)c3)c21,95,0,0,0,0,0,0,9,44,0,7,0,7,0,99.4,0,0,0,0,0

SMILES,%Inh (CDK8) [%],%Inh (CDK9) [%],%Inh (CDKL1) [%],%Inh (CDKL2) [%],%Inh (CDKL3) [%],%Inh (CDKL5) [%],%Inh (CHEK1) [%],%Inh (CHEK2) [%],%Inh (CIT) [%],%Inh (CLK1) [%],%Inh (CLK2) [%],%Inh (CLK3) [%],%Inh (CLK4) [%],%Inh (CSF1R-autoinhibited) [%],%Inh (CSF1R) [%],%Inh (CSK) [%],%Inh (CSNK1A1L) [%],%Inh (CSNK1A1) [%],%Inh (CSNK1D) [%],%Inh (CSNK1E) [%]
CCCC(=O)Nc1n[nH]c2ncccc12 [SB-601436],0,0,0,0,0,0,0,0,0,2,0,22,0,0,0,8,4,0,0,2
Cc1ccc2c(-c3ccnc(Nc4ccc(C(F)(F)F)cc4)n3)cnn2n1 [GW819776],36,23,39,69,77,61,0,0,19,83,72,31,67,0,11,0,0,7,31,19
N#Cc1cccc(C(=O)NC2CCN(c3ccnc(Nc4ccc(F)cc4)n3)C2)c1 (stereo not drawn) [GSK1379708],19,0,8,17,0,6,0,0,11,14,0,0,1,2,1,24,1,0,17,1
Cn1cc(-c2cccc3c(N)c(C(N)=O)nnc23)cn1,33,0,32,12,7,0,0,0,10,74,78,20,75,0,0,19,21,72,32,25
Cc1cccc2c(-c3ccncc3)c(-c3ccc(F)cc3)nn12.Cl [GW461487],25,0,12,8,0,0,0,0,90,17,0,3,0,4,0,0,22,51,93.3,84
O=C(NCC1CC1)c1ccc(-c2cc(C(=O)NC3CC3)ccc2F)cc1 [GW810445],62,0,0,0,28,0,0,0,25,0,15,0,0,8,0,0,0,0,0,0
Cn1ccc2ncnc(Oc3ccc(NC(=O)Nc4ccnc(C(F)(F)F)c4)c(Cl)c3)c21,95.5,0,34,3,0,19,0,2,18,0,0,0,0,6,92.3,0,16,0,0,0
COc1cccc(CNC(=O)NC2CCN(c3ccnc(Nc4cc(OC)c(OC)c(OC)c4)n3)C2)c1 (stereo not drawn) [GSK1379765],29,0,13,22,0,0,0,14,28,21,0,0,16,29,15,20,16,0,14,18
Cc1nnc(-c2ccc3occ(-c4ccc(S(C)=O)cc4)c3n2)o1 (stereo not drawn),0,0,24,0,0,0,0,1,0,0,19,0,0,0,1,0,6,0,0,0
C[C@@H](Oc1cc(-n2cnc3cc(-c4cnn(C)c4)ccc32)sc1C(N)=O)c1ccccc1Cl [GSK580432],17,5,20,22,0,0,32,0,32,59,23,23,34,0,80,3,1,7,0,0
O=C(NOCC1CC1)c1cc(Br)c(F)c(F)c1Nc1ccc(I)cc1Cl,0,0,8,0,0,0,0,0,0,0,9,0,0,0,0,0,0,1,0,0
C[C@@H]1CNc2c(sc3ccc4nc(-c5ccc(O)cc5)ccc4c23)C(=O)N1,63,67,15,0,5,0,0,54,54,97.3,98.2,50,95.7,7,4,0,84,95.4,63,55
O=c1[nH]cc(-c2ccc(O)cc2)c2sc(-c3ccncc3)cc12 [GSK1033723],27,6,7,9,0,0,0,10,45,95.7,67,19,95.9,2,25,5,13,57,41,46
CN(c1ccc2c(c1)nc(NCc1ccc(F)cc1)n2C)c1ccnc(Nc2ccc(CS(C)(=O)=O)cc2)n1.Cl [GW813244],2,57,30,40,20,0,0,0,86,13,46,0,17,62,100,0,5,28,10,0
Cn1ccc2ncnc(Oc3ccc(NC(=O)Nc4cc(C(C)(C)C)on4)c(Cl)c3)c21,90.9,6,48,26,17,32,0,7,63,0,95.1,0,10,43,100,0,15,6,6,0
CN1CCN(CCCNc2nccc(-c3c(-c4ccc(F)cc4)nn4cc(C(N)=O)ccc34)n2)CC1 [GW622475],19,3,5,31,92.6,0,0,1,95.2,19,0,0,12,0,22,11,52,95.7,97.4,99.7
